The values below come from PubChem BioAssay (NCI).

The structures appear in SMILES notation. This is part of a sample that, as a whole, favours compounds with a hit. Of some 83,000 tested, about 20% had one in any assay.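 Values shown are percent growth following 48 h exposure of cells in 96-well plates to a single concentration of compound; below 10 was considered active.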 Values without a mark were called inactive. The source made the active and inactive calls.

Holding throughout (experiment): NCI-60 one-dose screen, 48 h (100 = growth as untreated, 0 = no growth, -100 = all killed)
One experiment concerns T-47D breast. Particulars: 10 µM unless noted.
Another experiment has as its system BT-549 breast. The note with it: 10 µM unless noted.
The subject of another experiment is MDA-MB-435 melanoma. Particulars: 10 µM unless noted.
The test system of a further experiment is SW-620 colon. The note with it: 10 µM unless noted.
The subject of another experiment is MCF7 breast. Particulars: 10 µM unless noted.
For a further experiment, the system named is HCT-116 colon. Particulars: 10 µM unless noted.
A further experiment relates to HCC-2998 colon. Particulars: 10 µM.
For a further experiment, the system named is KM12 colon. The note with it: 10 µM unless noted.

Turning to `O=C1CC(c2cccc(F)c2)c2c(n[nH]c2-c2ccc(Cl)cc2)N1` (configuration not stated), the growth was 55.8% with T-47D breast; 92.4% in the experiment on BT-549 breast; 99.5% in the experiment on MDA-MB-435 melanoma; 114% in the experiment on SW-620 colon; 96.5% in the experiment with MCF7 breast; 74.4% with HCT-116 colon. Further, the growth was 102% in the experiment on HCC-2998 colon and 91.7% in the experiment on KM12 colon.

In the case of `Nc1c(C(=O)c2ccccc2)sc2nc(-c3cccs3)ccc12`, the growth is 41.8% with T-47D breast; 59.6% in the experiment on BT-549 breast; -5.48% (active) with MDA-MB-435 melanoma; 28.4% in the experiment on SW-620 colon; 34.2% with MCF7 breast; 13.3% with HCT-116 colon. For the same molecule, the values for the growth in the experiment with HCC-2998 colon and with KM12 colon were 32.3% and 28.3%, respectively.

Regarding `N#Cc1c(-c2ccc(C(F)(F)F)cc2)c(F)c(NCCC2CCC(O)C2)n2c1nc1ccccc12` (configuration not stated), the growth was 67.9% in the experiment on T-47D breast; 30.1% in the experiment on BT-549 breast; 84.1% in the experiment on MDA-MB-435 melanoma; 55.6% in the experiment on SW-620 colon; 46.2% with MCF7 breast; 30.7% in the experiment with HCT-116 colon. Moreover, the growth with HCC-2998 colon is 80.7%; with KM12 colon, 57.9%.

Regarding `Cc1ccc(F)c(NC(=O)Nc2ccc(-c3cccc4[nH]nc(N)c34)cc2)c1`, the growth in the experiment on T-47D breast was 1.25% (active); in the experiment with BT-549 breast it was 29.2%; with MDA-MB-435 melanoma, 16.8%; with SW-620 colon it was 14.9%; in the experiment on MCF7 breast it was 2.81% (active); with HCT-116 colon, 6.9% (active). In addition, the growth in the experiment with HCC-2998 colon is -6.88% (active); in the experiment on KM12 colon it was 2.63% (active).

With `C=CC(=O)N(C)[C@H]1C[C@H]2OC(C)(C1OC)n1c3ccccc3c3c4c(c5c6ccccc6n2c5c31)C(=O)NC4` (some centres not stated), the growth with T-47D breast was 16.5%; with BT-549 breast, -70.4% (active); in the experiment on MDA-MB-435 melanoma, 6.02% (active); in the experiment with SW-620 colon, 10.3%; in the experiment with MCF7 breast, 12.5%; in the experiment on HCT-116 colon, -48.4% (active). Also, the growth was -48.1% (active) in the experiment with HCC-2998 colon and 9.67% (active) with KM12 colon.

On to `COc1cc(Nc2ncc(F)c(Nc3ccc4c(n3)NC(=O)C(C)(C)O4)n2)cc(OC)c1OC`, for which the growth was 39% in the experiment with T-47D breast; 34.1% in the experiment on BT-549 breast; 51.2% in the experiment with MDA-MB-435 melanoma; 59.5% with SW-620 colon; 41.5% with MCF7 breast; 59.3% with HCT-116 colon. Moreover, the growth with HCC-2998 colon is 100%; in the experiment on KM12 colon it was 12.3%.

In the case of `CCCCN1C(=O)c2cccc3c(-c4ccc5c(c4)ncn5C4CCCCC4)ccc(c23)C1=O`, the growth is 81.9% in the experiment with T-47D breast; 99.4% with BT-549 breast; 109% in the experiment on MDA-MB-435 melanoma; 107% in the experiment with SW-620 colon; 96.7% with MCF7 breast; 91.7% in the experiment with HCT-116 colon. Moreover, the growth in the experiment on HCC-2998 colon is 102%; in the experiment with KM12 colon, 92.2%.

As for `CCc1cnn2c(NCc3ccc[n+]([O-])c3)cc(N3CCCC[C@H]3CCO)nc12`, the growth was -16.9% (active) with T-47D breast; -15.7% (active) with BT-549 breast; -35.4% (active) in the experiment on MDA-MB-435 melanoma; -4.01% (active) with SW-620 colon; 1.85% (active) in the experiment on MCF7 breast; 1.22% (active) in the experiment on HCT-116 colon. Moreover, the growth with HCC-2998 colon was -37.3% (active); in the experiment on KM12 colon it was 1.55% (active).

`Cc1ccc(-c2cc3c(SCC(=O)Nc4cc(C(F)(F)F)ccc4Cl)nccn3n2)cc1`: the growth in the experiment on T-47D breast was 101%; in the experiment on BT-549 breast it was 81.2%; in the experiment with MDA-MB-435 melanoma it was 38.7%; in the experiment with SW-620 colon it was 18.2%; with MCF7 breast, 14.7%; in the experiment on HCT-116 colon it was 14.7%. Besides, in the experiment on HCC-2998 colon, the growth is 19.5%.

On to `COc1cccc(Nc2ncnn3ccc(CN4CC[C@@H](N)[C@H](O)C4)c23)c1`, for which the growth with T-47D breast is -1.78% (active); in the experiment with BT-549 breast, 48.3%; with MDA-MB-435 melanoma, 75.6%; in the experiment with SW-620 colon, 88.4%; with MCF7 breast, 58.8%; in the experiment on HCT-116 colon, 21.9%. In addition, the growth in the experiment with HCC-2998 colon is 77.1%; in the experiment with KM12 colon, 14.1%.

For `CC(C)=CCc1cc2c(cc1O)C1=C(C(=O)C3=C(C1=O)S(=O)(=O)CCN3)C(C=C(C)C)O2` (configuration not stated), the growth in the experiment on T-47D breast was -2.63% (active); in the experiment with BT-549 breast, -73.6% (active); in the experiment with MDA-MB-435 melanoma, -52.6% (active); with SW-620 colon, -18.9% (active); in the experiment on MCF7 breast, -50.7% (active); with HCT-116 colon, -24.8% (active). Also, the results for the growth in the experiment with HCC-2998 colon and with KM12 colon were -66% (active) and 13.6%, respectively.

As to `O=c1[nH]ccc2c(S(=O)(=O)N3CCCNCC3)cccc12`, the growth in the experiment with T-47D breast is 37.7%; in the experiment on BT-549 breast, 61.3%; in the experiment with MDA-MB-435 melanoma it was 88%; with SW-620 colon, 91.1%; in the experiment with MCF7 breast, 85.9%; in the experiment with HCT-116 colon it was 81.5%. Further, the growth with HCC-2998 colon is 92.2%; in the experiment with KM12 colon it was 93.3%.

Regarding `C=CCn1c(=O)c2cnc(Nc3ccc(N4CCN(C)CC4)cc3)nc2n1-c1cccc(C(C)(C)O)n1`, the growth in the experiment on T-47D breast is 36.4%; in the experiment on BT-549 breast it was 1.3% (active); in the experiment on MDA-MB-435 melanoma, -61.7% (active); in the experiment on SW-620 colon it was 14.6%; in the experiment with MCF7 breast, 15.7%; in the experiment with HCT-116 colon, 2.48% (active). The values for the growth in the experiment on HCC-2998 colon and with KM12 colon were 9.01% (active) and 0.327% (active), respectively.

Take `Clc1ccc2c(NCCNc3nc(N4CCCC4)nc4ccccc34)ccnc2c1`: the growth with T-47D breast is -14% (active); in the experiment on BT-549 breast, -11.3% (active); with MDA-MB-435 melanoma, -41.3% (active); with SW-620 colon, 5.27% (active); with MCF7 breast, 28.5%; with HCT-116 colon, -63.6% (active). In addition, the growth with HCC-2998 colon is 7.18% (active); in the experiment with KM12 colon it was 10.9%.

Turning to `CSC1=C(N)C(=O)c2[nH]cc(CO)c2C1=N`, the growth in the experiment on T-47D breast is -43.8% (active); in the experiment with BT-549 breast, -93.5% (active); in the experiment with MDA-MB-435 melanoma it was -84.1% (active); in the experiment on SW-620 colon, -56.2% (active); in the experiment on MCF7 breast it was -41.8% (active); in the experiment on HCT-116 colon, -86.7% (active). For the same molecule, the growth in the experiment with HCC-2998 colon is -94.1% (active); in the experiment on KM12 colon it was -63.4% (active).

On to `Cc1cc(C(=O)NOCCO)c(Nc2ccc(I)cc2F)n(C)c1=O`, for which the growth in the experiment on T-47D breast is 103%; with BT-549 breast, 85.7%; in the experiment with MDA-MB-435 melanoma it was 35.4%; in the experiment on SW-620 colon, 24.8%; in the experiment with MCF7 breast it was 94.7%; in the experiment with HCT-116 colon, 15.2%. The growth with HCC-2998 colon is -16.6% (active); with KM12 colon, 28.4%.
